# How the values were obtained:
# Test in all cases: DAPPL (digital affinity profiling via proximity ligation, sequencing); 10 mM Tris-HCl pH 7.5, 50 mM NaCl, 1 mM DTT, 4% glycerol, room temperature, 30 min; GST-TFs on glutathione beads, 16-mer random dsDNA library, 0.1% formaldehyde crosslink after washing; high values mean tight binding
# Conditions in all cases: protein: recombinant; tags: N-terminal GST; dsDNA, one strand shown
# FLI1 = target: T1, FLI1 (Homo sapiens, UniProt Q01543 1-452)
# T1 sequence: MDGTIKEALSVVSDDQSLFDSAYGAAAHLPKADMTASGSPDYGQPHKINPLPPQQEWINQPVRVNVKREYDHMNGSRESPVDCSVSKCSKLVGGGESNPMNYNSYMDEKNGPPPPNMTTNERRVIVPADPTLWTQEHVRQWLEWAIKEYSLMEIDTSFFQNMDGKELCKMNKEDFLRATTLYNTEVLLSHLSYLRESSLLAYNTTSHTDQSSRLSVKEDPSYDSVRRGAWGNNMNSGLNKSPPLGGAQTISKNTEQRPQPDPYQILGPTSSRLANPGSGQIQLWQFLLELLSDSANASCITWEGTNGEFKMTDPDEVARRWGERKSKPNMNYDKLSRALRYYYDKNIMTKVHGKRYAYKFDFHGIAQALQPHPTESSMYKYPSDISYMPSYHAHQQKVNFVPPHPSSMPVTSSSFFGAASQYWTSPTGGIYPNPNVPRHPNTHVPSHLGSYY
# How it was run: (§1)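 Human transcription factors carrying a GST fusion were produced in yeast, bound to glutathione beads, tagged with DNA barcodes and pooled together with a tag-only sample. Each pool was held with 200 nmole of a random double-stranded 16-mer DNA library in Tris/NaCl/DTT/glycerol buffer for 30 min at room temperature, then washed, crosslinked in 0.1% formaldehyde, proximity-ligated with BsaI/T4 ligase (1 h, 37 °C), PCR-amplified and sequenced on an Illumina NextSeq500. Binding signal is the read frequency of each hexamer for a given factor divided by its frequency in the tag-only sample.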
# ELK1 = target: T2, ELK1 (Homo sapiens, UniProt P19419 1-428)
# T2 sequence: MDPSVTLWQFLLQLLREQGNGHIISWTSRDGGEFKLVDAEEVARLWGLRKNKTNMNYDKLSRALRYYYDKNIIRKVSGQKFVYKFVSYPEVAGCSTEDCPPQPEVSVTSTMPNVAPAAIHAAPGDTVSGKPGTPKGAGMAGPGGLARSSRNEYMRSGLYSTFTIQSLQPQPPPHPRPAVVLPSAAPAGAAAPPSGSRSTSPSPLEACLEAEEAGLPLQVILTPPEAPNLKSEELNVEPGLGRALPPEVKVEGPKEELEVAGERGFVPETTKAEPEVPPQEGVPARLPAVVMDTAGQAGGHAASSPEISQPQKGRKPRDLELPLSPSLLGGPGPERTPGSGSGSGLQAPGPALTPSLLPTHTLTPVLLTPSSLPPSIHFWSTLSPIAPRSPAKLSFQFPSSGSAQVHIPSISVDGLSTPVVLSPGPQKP
# How it was run: as §1
# GABPA = target: T3, GABPA (Homo sapiens, UniProt Q06546 1-454)
# T3 sequence: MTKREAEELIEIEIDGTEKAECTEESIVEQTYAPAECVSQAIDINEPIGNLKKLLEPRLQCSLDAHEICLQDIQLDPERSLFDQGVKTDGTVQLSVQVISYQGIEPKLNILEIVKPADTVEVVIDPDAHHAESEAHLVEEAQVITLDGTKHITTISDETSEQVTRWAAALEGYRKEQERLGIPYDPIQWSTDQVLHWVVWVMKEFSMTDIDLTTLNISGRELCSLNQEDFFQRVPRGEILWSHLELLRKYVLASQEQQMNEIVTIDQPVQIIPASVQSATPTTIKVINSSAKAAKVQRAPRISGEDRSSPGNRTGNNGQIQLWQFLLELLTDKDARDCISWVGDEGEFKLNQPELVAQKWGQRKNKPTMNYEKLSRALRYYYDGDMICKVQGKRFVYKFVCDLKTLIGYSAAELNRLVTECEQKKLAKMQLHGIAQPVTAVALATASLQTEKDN
# How it was run: as §1
# ERG = target: T4, ERG (Homo sapiens, UniProt P11308 1-479)
# T4 sequence: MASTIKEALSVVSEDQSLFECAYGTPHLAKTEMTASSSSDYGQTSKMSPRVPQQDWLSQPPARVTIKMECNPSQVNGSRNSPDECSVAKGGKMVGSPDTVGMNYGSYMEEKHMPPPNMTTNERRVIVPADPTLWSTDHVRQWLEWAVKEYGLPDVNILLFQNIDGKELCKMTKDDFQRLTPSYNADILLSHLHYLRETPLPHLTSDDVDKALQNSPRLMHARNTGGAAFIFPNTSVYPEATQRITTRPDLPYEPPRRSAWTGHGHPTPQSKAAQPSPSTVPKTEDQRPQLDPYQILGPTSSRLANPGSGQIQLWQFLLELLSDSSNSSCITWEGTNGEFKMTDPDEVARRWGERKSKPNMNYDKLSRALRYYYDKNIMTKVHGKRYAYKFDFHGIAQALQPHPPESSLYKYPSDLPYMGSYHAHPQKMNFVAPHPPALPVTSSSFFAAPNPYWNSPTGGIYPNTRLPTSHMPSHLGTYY
# How it was run: as §1
# ELF1 = ELF1 (Homo sapiens, UniProt P32519 1-619)
# How it was run: as §1
# EHF = target: T5, EHF (Homo sapiens, UniProt Q9NZC4 1-300)
# T5 sequence: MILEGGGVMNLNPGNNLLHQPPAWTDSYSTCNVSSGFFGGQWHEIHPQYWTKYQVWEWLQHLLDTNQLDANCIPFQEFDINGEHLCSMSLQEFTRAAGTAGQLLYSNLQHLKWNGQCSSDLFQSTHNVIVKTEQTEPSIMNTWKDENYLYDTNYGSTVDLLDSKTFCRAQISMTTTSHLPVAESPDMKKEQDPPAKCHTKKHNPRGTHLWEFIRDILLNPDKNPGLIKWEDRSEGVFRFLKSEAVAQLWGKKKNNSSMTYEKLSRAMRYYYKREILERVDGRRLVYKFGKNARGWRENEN
# How it was run: as §1
# SPI1 = SPI1 (Homo sapiens, UniProt P17947 1-270)
# How it was run: as §1
# SPIB = SPIB (Homo sapiens, UniProt Q01892 1-262)
# How it was run: as §1
# ELK3 = target: T6, ELK3 (Homo sapiens, UniProt P41970 1-407)
# T6 sequence: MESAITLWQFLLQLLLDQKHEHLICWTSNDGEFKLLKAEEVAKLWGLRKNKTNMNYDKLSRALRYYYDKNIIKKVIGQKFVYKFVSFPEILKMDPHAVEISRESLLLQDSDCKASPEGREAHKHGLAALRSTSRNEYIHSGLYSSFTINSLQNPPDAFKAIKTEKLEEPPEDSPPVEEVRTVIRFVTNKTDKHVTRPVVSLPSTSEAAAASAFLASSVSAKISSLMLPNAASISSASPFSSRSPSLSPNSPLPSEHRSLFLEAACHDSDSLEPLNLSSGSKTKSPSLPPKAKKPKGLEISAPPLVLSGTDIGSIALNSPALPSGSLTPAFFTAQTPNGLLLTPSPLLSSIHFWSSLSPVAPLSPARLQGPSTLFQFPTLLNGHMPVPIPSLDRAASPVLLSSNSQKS
# How it was run: as §1
# FEV = target: T7, FEV (Homo sapiens, UniProt Q99581 1-238)
# T7 sequence: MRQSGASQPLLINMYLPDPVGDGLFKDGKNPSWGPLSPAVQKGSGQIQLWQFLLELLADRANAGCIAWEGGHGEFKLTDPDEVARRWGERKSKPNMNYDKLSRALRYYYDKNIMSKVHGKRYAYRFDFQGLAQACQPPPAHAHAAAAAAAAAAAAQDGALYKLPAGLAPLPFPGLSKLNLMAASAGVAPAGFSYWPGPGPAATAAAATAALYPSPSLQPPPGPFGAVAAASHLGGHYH
# How it was run: as §1
# Sequence of SPIB (Q01892 whole entry): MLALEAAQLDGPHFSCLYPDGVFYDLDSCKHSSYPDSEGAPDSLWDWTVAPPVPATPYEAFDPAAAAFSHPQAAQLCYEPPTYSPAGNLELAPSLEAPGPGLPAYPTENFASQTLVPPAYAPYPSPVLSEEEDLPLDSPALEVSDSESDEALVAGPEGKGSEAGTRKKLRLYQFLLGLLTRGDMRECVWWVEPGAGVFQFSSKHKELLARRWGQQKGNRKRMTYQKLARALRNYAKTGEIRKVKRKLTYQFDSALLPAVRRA
# Sequence of ELF1 (P32519 whole entry): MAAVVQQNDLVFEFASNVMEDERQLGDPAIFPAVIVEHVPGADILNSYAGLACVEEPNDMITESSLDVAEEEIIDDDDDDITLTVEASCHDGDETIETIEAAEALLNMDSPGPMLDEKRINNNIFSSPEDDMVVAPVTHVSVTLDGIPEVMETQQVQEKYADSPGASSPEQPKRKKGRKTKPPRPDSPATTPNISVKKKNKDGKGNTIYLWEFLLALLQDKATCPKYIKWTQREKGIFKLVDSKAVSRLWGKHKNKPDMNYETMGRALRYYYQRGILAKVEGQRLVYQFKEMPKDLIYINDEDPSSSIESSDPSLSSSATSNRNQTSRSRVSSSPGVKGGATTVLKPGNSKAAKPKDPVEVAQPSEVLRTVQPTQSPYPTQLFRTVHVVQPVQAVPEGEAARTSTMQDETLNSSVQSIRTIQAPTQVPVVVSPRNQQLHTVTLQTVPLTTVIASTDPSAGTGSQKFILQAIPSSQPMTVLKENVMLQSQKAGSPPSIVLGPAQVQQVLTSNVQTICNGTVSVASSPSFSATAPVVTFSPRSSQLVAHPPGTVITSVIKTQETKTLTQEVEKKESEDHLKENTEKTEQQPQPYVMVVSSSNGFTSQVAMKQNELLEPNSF
sequence,measurement,setting,value
CCACCT,binding signal,FLI1,"1.16 fold enrichment (6-mer frequency, TF over GST control)"
same,binding signal,ELK1,"1.12 fold enrichment (6-mer frequency, TF over GST control)"
same,binding signal,GABPA,"1.1 fold enrichment (6-mer frequency, TF over GST control)"
same,binding signal,ERG,"1.11 fold enrichment (6-mer frequency, TF over GST control)"
same,binding signal,ELF1,"1.15 fold enrichment (6-mer frequency, TF over GST control)"
same,binding signal,EHF,"1.21 fold enrichment (6-mer frequency, TF over GST control)"
same,binding signal,SPI1,"1.11 fold enrichment (6-mer frequency, TF over GST control)"
same,binding signal,SPIB,"1.07 fold enrichment (6-mer frequency, TF over GST control)"
same,binding signal,ELK3,"1.06 fold enrichment (6-mer frequency, TF over GST control)"
same,binding signal,FEV,"1.17 fold enrichment (6-mer frequency, TF over GST control)"
